Rows were chosen to be rich in hits. Some 7.6% of all compounds tested hit in one or more screens of this group.
RORg inh = inhibitors of mouse ROR gamma transcriptional activity; P51450; hit rate 5.4% among 310,000; Potency, µM (series often up to 53.6 µM), for inactives: at the highest dose activity change, negative = inhibition, hits mostly inhibitors; AID 2551; Drosophila S2 Gal4-RORgamma UAS-luciferase reporter, 20 h; further: potency means the concentration at half of the fitted maximal effect; on the % scale 0 is the no-effect control and ±100 the full control effect; nearly all actives have a fitted effect of over 60% in size
Target sequence (P51450 whole entry, looked up, the tested form may be a part): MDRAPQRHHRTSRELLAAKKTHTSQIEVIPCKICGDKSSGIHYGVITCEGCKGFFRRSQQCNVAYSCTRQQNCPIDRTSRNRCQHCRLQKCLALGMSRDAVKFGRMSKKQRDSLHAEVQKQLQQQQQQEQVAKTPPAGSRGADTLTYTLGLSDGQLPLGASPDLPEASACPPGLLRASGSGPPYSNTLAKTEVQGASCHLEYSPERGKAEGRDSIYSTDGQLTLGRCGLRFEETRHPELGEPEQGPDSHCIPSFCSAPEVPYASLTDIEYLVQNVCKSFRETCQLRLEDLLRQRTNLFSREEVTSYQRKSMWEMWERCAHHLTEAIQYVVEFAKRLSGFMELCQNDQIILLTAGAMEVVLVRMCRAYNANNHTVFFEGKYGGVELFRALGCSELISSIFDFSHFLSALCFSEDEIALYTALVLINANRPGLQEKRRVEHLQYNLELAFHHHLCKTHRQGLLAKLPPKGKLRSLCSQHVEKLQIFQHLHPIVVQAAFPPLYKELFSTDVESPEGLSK
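A Gal4/UAS one-hybrid system in insect cells: metallothionein-promoter Gal4–ROR gamma fusion plus Photinus luciferase reporter. Copper sulfate 700 uM final, 20 hr ambient incubation, luminescent detection after 10 min with reagent.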
VP16 counter = inhibits Gal4-VP16 luciferase reporter, ROR gamma counter-screen; Drosophila S2 Gal4-VP16 UAS-luciferase, luminescence, 20 h; Potency, µM (titrated, usually from 53.6 µM), for inactives: at the highest dose activity, negative = inhibition, hits mostly inhibitors; hit rate 3.5% among 310,000; AID 2546;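 further: Gal4-VP16 expression switched on by copper sulfate through the metallothionein promoter; potency means the concentration at half of the fitted maximal effect; on the % scale 0 is the no-effect control and ±100 the full control effect; nearly all actives have a fitted effect of over 50% in size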
ELG1 repair inh = blocks ELG1-dependent DNA repair in HEK293T cells; hit rate 2.3% among 330,000; HEK293T ELG1-luciferase reporter, luminescence, 16 h; DNA damage induced by 5-fluorouridine; AID 504467; Potency, µM (series often up to 46.1 µM), without a hit: top-dose activity change, negative = inhibition, usual class: inhibitors; further: potency means the concentration at half of the fitted maximal effect; on the % scale 0 is the no-effect control and ±100 the full control effect; nearly all actives have a fitted effect of over 55% in size
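Reporter activity after DNA damage by 5-fluorouridine is monitored. Compound-treated cells incubate 16 hr at 37 °C, then ONE-Glo is added for 30 min before luminescence reading.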
Giardia killer = Giardia lamblia killing. Giardia lamblia trophozoite viability. activity change, % at 7.66 µM, hits read low. hit rate 0.15% among 340,000. AID 540267; in the data active means activity change below about -80%; inconclusive means between about -30% and that limit;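 further: parasites exposed to compound for two days anaerobically before the ATP read; on the % scale 0 is the no-effect control and ±100 the full control effect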
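Killing of trophozoites was scored by loss of ATP luminescence after a 48 hrs anaerobic exposure to compounds at 37 deg C, using 100 cells per well.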
BRCA1 expr act = activators of BRCA1 expression; MCF7-BRCA1-FFLuc reporter, luminescence, 48 h; response scale: scaled: vehicle 0%, 10 µM genistein 100%; Potency, µM (doses to about 46.1 µM), without a hit: at the top dose activation, most hits filed as activators; hit rate 1.1% among 380,000; AID 624202; further: potency means the concentration at half of the fitted maximal effect; nearly all actives have a fitted effect of over 80% in size
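Activators of BRCA1 expression were detected as increased firefly luciferase luminescence in engineered MCF7 cells after 48 h compound incubation. Signals were scaled to genistein 10 microM as full activation.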
p53 reactivation = mutant p53 re-activation in reporter cells; H1299 p53-A138V BP100-luciferase reporter, luminescence, 24 h; Potency, µM (doses to about 92.2 µM), inactives show at the highest dose activity change, positive = activation, usual class: activators; hit rate 0.063% among 320,000; AID 504706; further: potency means the concentration at half of the fitted maximal effect; % of control where 0% means no effect; nearly all actives have a fitted effect of over 45% in size
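p53-null H1299 cells stably carrying temperature-sensitive p53-A138V and a BP100-luciferase reporter were pinned with compounds (4-point, 1:5 series) and held 24 hrs at 37 deg C. Luminescence was read 10 min after detection reagent.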
ELG1 FLuc counter = luciferase inhibition in cell-free luciferin readout for ELG1 hits; shares compounds with ELG1 repair inh; cell-free firefly luciferase luminescence counter-screen, ViewLux; Potency, µM (highest dose often 46.1 µM), inactives show top-dose activity change, negative = inhibition, actives largely listed as inhibitors; hit rate 3% among 350; AID 624247; further: potency means the concentration at half of the fitted maximal effect; on the % scale 0 is the no-effect control and ±100 the full control effect
ELG1-Luc inh = human ELG1 repair inhibition, luciferase-tagged ELG1 confirmation; shares compounds with ELG1 repair inh; HEK293T ELG1-luciferase levels, luminescence; cells co-treated with 5-fluorouridine; Potency, µM (series often up to 46.1 µM), for the others: at the top dose activity change, negative = inhibition, usual class: inhibitors; hit rate 68% among 670; AID 624248; further: potency means the concentration at half of the fitted maximal effect; on the % scale 0 is the no-effect control and ±100 the full control effect; nearly all actives have a fitted effect of over 55% in size
ELG1-Luc MMS = confirmation of human ELG1 repair inhibitors, MMS stimulated; AID 624249; HEK293T luciferase-tagged ELG1 level, MMS stimulated; hit rate 53% among 670; Potency, µM (titrated, usually from 46.1 µM), for inactives: at the highest dose activity change, negative = inhibition, hits mostly inhibitors; shares compounds with ELG1 repair inh; further: potency means the concentration at half of the fitted maximal effect; on the % scale 0 is the no-effect control and ±100 the full control effect; nearly all actives have a fitted effect of over 60% in size
ELG1 5FU viab = confirmation of ELG1 repair inhibitors: viability with 5FU; AID 624250; cell viability with 5-FU, ELG1-dependent repair; 670 tested, under 10 active; shares compounds with ELG1 repair inh; Potency, µM (doses to about 46.1 µM), inactives show at the top dose activity change, negative = viability loss, most hits filed as cytotoxic;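 further: ELG1-luc HEK293T cells cotreated with 5-fluorouridine at 10 µM final; potency means the concentration at half of the fitted maximal effect; viability measured 16 h after compound addition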
ELG1 MMS cell = confirmation of ELG1 repair inhibitors: viability with MMS; Cell viability with MMS, ELG1-dependent DNA repair; shares compounds with ELG1 repair inh; Potency, µM (titrated, usually from 46.1 µM), inactives show at the top dose activity change, negative = viability loss, most hits filed as cytotoxic; hit rate 33% among 670;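 further: ELG1-luc HEK293T cells co-treated with 10 µM MMS; potency means the concentration at half of the fitted maximal effect; viability read 16 h after compound addition; on the % scale 0 is the no-effect control and ±100 the full control effect; nearly all actives have a fitted effect of over 60% in size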
ELG1 unstim viab = affects unstimulated cell viability, ELG1 hit counter-screen; AID 624252; hit rate 8% among 900; shares compounds with ELG1 repair inh; Potency, µM (series often up to 45.9 µM), without a hit: at the highest dose activity change, negative = loss of viability, hits mostly cytotoxic; cell viability counter-screen, unstimulated, luminescence;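 further: potency means the concentration at half of the fitted maximal effect; compound exposure lasted 16 hours before reading; on the % scale 0 is the no-effect control and ±100 the full control effect; nearly all actives have a fitted effect of over 55% in size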
FLuc enzyme = inhibits purified firefly luciferase, counter-screen for ELG1 hits. shares compounds with ELG1 repair inh. purified firefly luciferase, luminescence counter-screen. Potency, µM (highest dose often 57.5 µM), without a hit: at the highest dose activity, negative = inhibition, usual class: inhibitors. hit rate 10% among 350. AID 624253; further: potency means the concentration at half of the fitted maximal effect; on the % scale 0 is the no-effect control and ±100 the full control effect
Numbers without * were called inactive; ? = inconclusive; nt = no result shown; [ ] = remark or other dose. Unless noted, the call rests on the fitted dose curve; in most records, active means well fitted curve in the direction sought with a large enough effect; inconclusive means small, poorly fitted or top-dose-only effect, or another doubt; inactive means no such curve, though single readings can be large; an effect the other way counts as inactive or inconclusive.

SMILES | RORg inh | VP16 counter | ELG1 repair inh | Giardia killer | BRCA1 expr act | p53 reactivation | ELG1 FLuc counter | ELG1-Luc inh | ELG1-Luc MMS | ELG1 5FU viab | ELG1 MMS cell | ELG1 unstim viab | FLuc enzyme
O=C(Nc1ccccc1)c1nc[nH]c1C(=O)NCCCNC(=O)c1[nH]cnc1C(=O)Nc1ccccc1 | nt | nt | 2.9µM* | 14 | -11% | -2% | nt | 4µM* | 11µM* | ? | -1% | -11% | nt
CC(=O)NCCc1ccc(S(=O)(=O)NC2OC(=O)c3ccccc32)cc1 (stereo not drawn) | -16% | -8% | -1% | -15 | -2% | 11% | nt | nt | nt | nt | nt | nt | nt
CCSc1nnc(NC(=O)c2csc(C)c2)s1 | 30% | 8% | ? | -20 | 5µM* | ? | 59% | nt | nt | nt | nt | 10% | ?
CC(=O)Nc1ccc(NC(=O)c2ccc(S(=O)(=O)N3CCCCCC3)cc2)cc1 | nt | nt | nt | nt | -5% | nt | nt | nt | nt | nt | nt | nt | nt
Cc1nc2sc3c(c2c(=O)n1/N=C/c1ccco1)CCCC3 | 14% | -3% | 6% | 2 | 1% | 6% | nt | nt | nt | nt | nt | nt | nt
COC(=O)c1ccccc1NC(=O)C1CCN(c2ncnc3c2nc2n3CCCCC2)CC1 | ? | -16% | ? | 20 | 1% | 10% | -2% | 11µM* | ? | ? | 1% | -8% | -11%
Cn1c(=O)c2c(nc(Oc3ccc4ccccc4c3)n2C)n(C)c1=O | 18% | 2% | 4.1µM* | 6 | -16% | -3% | nt | 8.9µM* | 13µM* | ? | ? | -4% | nt
COc1cccc(-c2nc3c(c(SCC(=O)N4CCOCC4)n2)Cc2c(CO)cnc(C)c2O3)c1 | 19% | -18% | 4.6µM* | -17 | -9% | 0% | 9% | 3.2µM* | 14µM* | ? | ? | ? | -2%
Cc1ccc(C2CC(C(F)(F)F)n3ncc(C(=O)NCc4ccco4)c3N2)cc1 (stereo not drawn) | -2% | -10% | -20% | -16 | -7% | 6% | 5% | 28µM* | -11% | ? | 5% | 7% | -8%
CCCN1CCN(C(=O)C2CCN(c3ncnc4c3nc3n4CCCCC3)CC2)CC1 | -12% | -5% | -8% | 53 | -13% | -9% | 65% | -28% | ? | -8% | ? | -16% | -2%
CNc1ccc(/C=C2\C=Cc3ccccc32)cc1 | nt | nt | nt | nt | nt | nt | 58% | nt | nt | nt | nt | -5% | 0.73µM*
Cn1cccc1/C=N\NC(=O)Cc1ccc(Br)c2ccccc12 | ? | 11µM* | 3.7µM* | 5 | -27% | 4% | nt | ? | 7.9µM* | -13% | 7.9µM* | ? | nt
CCc1nc2ccc(C(=O)N3CCN(CC)CC3)cc2nc1CC | 1% | -6% | 0% | 41 | -2% | 1% | nt | nt | nt | nt | nt | nt | nt
CC(=O)Oc1cc(C)c(OC(C)=O)c2ccccc12 | -1%[10 µM] | -17% | nt | nt | nt | nt | nt | nt | nt | nt | nt | nt | nt
COc1ccc(NC(=O)C2CCN(c3nc(C)nc4c3CCC4)CC2)cc1 | ? | ? | 0.73µM* | 55 | -55% | -3% | -13% | ? | 5µM* | -6% | 5µM* | ? | 25%
O=S1(=O)[C@H]2C[C@H](CO)O[C@@]2(CO)CN1Cc1ccc(-c2cccc(Cl)c2)cc1 | nt | nt | 2.3µM* | -14 | -8% | -8% | nt | 2.5µM* | -6% | ? | ? | ? | nt
c1ccc(Nc2nc(NCC3CCCO3)c3ccccc3n2)cc1 (stereo not drawn) | -19% | ? | ? | 18 | -48% | 23% | nt | nt | nt | nt | nt | nt | nt
Nc1ccc2c(c1)C(=O)c1ccccc1-2 | nt | nt | nt | 16 | 26% | nt | nt | nt | nt | nt | nt | nt | nt
Cc1ccc(Cl)cc1NC(=O)CSc1nncn1-c1ccccn1 | -10% | 12% | -1% | ? | 5% | -7% | nt | nt | nt | nt | nt | nt | nt
O=C1c2cc(F)ccc2-n2c1nc1ccccc1c2=O | 1% | 0% | 0.18µM* | ? | -50% | -4% | 5% | 20µM* | 1.1µM* | -11% | 1.8µM* | ? | -16%
O=C(N/N=C/c1ccco1)C12CC3CC(CC(C3)C1)C2 | ? | 9% | 23% | 14 | -3% | 10% | nt | nt | nt | nt | nt | nt | nt
COc1ccc(-c2nc(C)sc2C)cc1 | -18% | -6% | 22% | -25 | 31% | 1% | nt | nt | nt | nt | nt | nt | nt
COc1cc(NC(=O)c2cc(-c3ccccc3)nc3c2cnn3C(C)C)cc(OC)c1OC | nt | nt | 3.7µM* | -22 | -63% | -4% | nt | 7.1µM* | ? | ? | ? | 25µM* | nt
Cc1ccc(C)c2c(/C=C/c3ccc(N(C)C)cc3)ccnc12 | nt | nt | nt | nt | -2% | nt | nt | nt | nt | nt | nt | nt | nt
N=c1sc2ccccc2n1-c1ccccc1 | -39% | 8% | 5% | -5 | -15% | -2% | nt | nt | nt | nt | nt | nt | nt
